Screening results from PubChem.
nsP2pro primary: Primary qHTS for inhibitors of NSP2Pro chikungunya virus (CHIKV). Polyprotein P1234 (Chikungunya virus (strain S27-African prototype)), Q8JUX6. FRET peptide cleavage, nsP2pro, fluorescence 1 h. Potency, µM (highest dose often 24.9 µM), hits mostly inhibitors. 31,000 tested, 1.1% active; also: nearly all actives have a fitted effect of over 60% in size
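Enzyme 150 nM, substrate 2.5 uM (both final); Tris-HCl 10 mM pH 8.0 + 0.01% Tween 20; cpd up to 25 uM, 7 pts; 15 min preinc., 1 h RT; fluorescence ex 525/em 598.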
CHIKV nsP2 cell: Secondary cell base assay for inhibitors of NSP2Pro Chikungunya virus (CHIKV); shares compounds with nsP2pro primary; cell-based CHIKV nsP2 protease reporter assay; Potency, µM (titrated, usually from 51.1 µM), usual class: inhibitors; 450 tested, 10% active; AID 1964100, 2024; also: nearly all actives have a fitted effect of over 70% in size
NSP2 full ctr: Selectivity profile for inhibitors of NSP2Pro chikungunya virus (CHIKV): Full length NSP2 enzyme counterscreen (CHIKV-NSP2); shares compounds with nsP2pro primary; Full-length CHIKV NSP2 protease enzymatic counterscreen; Potency, µM (doses to about 50.7 µM), most hits filed as inhibitors; 410 tested, 39% active; AID 1964101, 2024; also: nearly all actives have a fitted effect of over 65% in size
Furin counter: Selectivity profile for inhibitors of NSP2Pro chikungunya virus (CHIKV): Human furin counterscreen | 410 tested, 6% active | Recombinant human furin enzymatic counterscreen, fluorogenic substrate | shares compounds with nsP2pro primary | Potency, µM (doses to about 50.6 µM), hits mostly inhibitors | AID 1964102, 2024
Target sequence (P09958 whole entry, looked up): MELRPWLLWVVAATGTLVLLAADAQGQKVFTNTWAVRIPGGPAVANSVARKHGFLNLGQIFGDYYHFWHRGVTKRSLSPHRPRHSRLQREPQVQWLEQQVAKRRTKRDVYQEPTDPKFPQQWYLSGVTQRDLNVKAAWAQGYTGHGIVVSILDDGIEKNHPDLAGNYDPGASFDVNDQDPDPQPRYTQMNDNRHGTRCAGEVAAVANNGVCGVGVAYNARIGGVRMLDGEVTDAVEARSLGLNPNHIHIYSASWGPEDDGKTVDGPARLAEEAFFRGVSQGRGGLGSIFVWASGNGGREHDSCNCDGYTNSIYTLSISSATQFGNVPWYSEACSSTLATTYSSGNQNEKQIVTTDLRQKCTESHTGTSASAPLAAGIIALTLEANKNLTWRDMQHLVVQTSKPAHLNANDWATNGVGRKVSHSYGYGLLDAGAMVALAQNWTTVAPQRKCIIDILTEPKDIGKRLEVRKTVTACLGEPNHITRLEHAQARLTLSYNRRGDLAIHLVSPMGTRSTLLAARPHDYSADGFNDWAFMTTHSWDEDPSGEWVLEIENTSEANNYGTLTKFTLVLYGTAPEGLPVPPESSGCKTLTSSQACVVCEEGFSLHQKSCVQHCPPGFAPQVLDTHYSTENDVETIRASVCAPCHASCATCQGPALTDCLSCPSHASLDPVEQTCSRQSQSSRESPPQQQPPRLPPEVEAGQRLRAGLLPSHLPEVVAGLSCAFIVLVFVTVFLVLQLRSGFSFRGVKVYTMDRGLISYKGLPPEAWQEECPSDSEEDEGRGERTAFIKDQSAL
nsP2 NS23 pep: Selectivity profile for inhibitors of NSP2Pro chikungunya virus (CHIKV): Endogenous NS2/3 peptide Counterscreen. Purified CHIKV nsP2 protease, endogenous NS2/3 peptide cleavage. AID 1964103, 2024. shares compounds with nsP2pro primary. Potency, µM (titrated, usually from 51 µM), usual class: inhibitors. 410 tested, 34% active; also: nearly all actives have a fitted effect of over 55% in size
Papain cs: Selectivity profile for inhibitors of NSP2Pro chikungunya virus (CHIKV): Papain Counterscreen; Potency, µM (top dose mostly 51 µM), most hits filed as inhibitors; purified papain protease activity, enzymatic inhibition; shares compounds with nsP2pro primary; 410 tested, 5% active
nsP2pro conf qHTS: Confirmatory qHTS for inhibitors of NSP2Pro chikungunya virus (CHIKV). shares compounds with nsP2pro primary. CHIKV nsP2 protease enzymatic activity, qHTS. Potency, µM (highest dose often 25.5 µM), most hits filed as inhibitors. 410 tested, 43% active. AID 1964105, 2024; also: nearly all actives have a fitted effect of over 75% in size
HCV NS3 4A cs: Selectivity profile for inhibitors of NSP2Pro chikungunya virus (CHIKV): NS34A-HCV Counterscreen; shares compounds with nsP2pro primary; HCV NS3/4A protease biochemical counterscreen; Potency, µM (top dose mostly 50.9 µM), actives largely listed as inhibitors; 410 tested, 20% active; AID 1964106, 2024; also: nearly all actives have a fitted effect of over 55% in size
Hits are given with their value; - = inactive; ? = inconclusive. The entries come from a sample that favours hits as a whole. Calls follow the shape of the full dose curve.

SMILES | nsP2pro primary | others
COc1ccc(-n2ncc3c2CCCC3NC(=O)c2ccc3ncccc3c2)cc1 (configuration not stated) | ? | CHIKV nsP2 cell=21µM;NSP2 full ctr=?;Furin counter=-;nsP2 NS23 pep=-;Papain cs=-;nsP2pro conf qHTS=-;HCV NS3 4A cs=?
C=C1C2CCC3C(CCC4[C@@]3(C)CCC[C@@]4(C)C(=O)O)(C2)[C@@H]1OC(=O)/C(C)=C\C (some centres not stated) | 1.36µM | CHIKV nsP2 cell=-;NSP2 full ctr=-;Furin counter=-;nsP2 NS23 pep=-;Papain cs=-;nsP2pro conf qHTS=-;HCV NS3 4A cs=-
Cc1nn(-c2ccc(C(F)(F)F)cc2)c(C)c1[C@@H]1C=C[C@@H](NC(=O)NC(C)C)C1 | 1.41µM | CHIKV nsP2 cell=2.11µM;NSP2 full ctr=-;Furin counter=14.9µM;nsP2 NS23 pep=18.8µM;Papain cs=-;nsP2pro conf qHTS=2.59µM;HCV NS3 4A cs=11.9µM
C/C=C/C=C/C(=O)OC1CC/C=C/C(O)C(O)C(CCC)OC1=O (configuration not stated) | ? | CHIKV nsP2 cell=-;NSP2 full ctr=-;Furin counter=-;nsP2 NS23 pep=-;Papain cs=?;nsP2pro conf qHTS=-;HCV NS3 4A cs=-
COc1cccc2c1C(=O)c1c(O)c3c(c(O)c1C2=O)C[C@@](O)(C(=O)CO)CC3OC1CC(N2CCOC(OC)C2)C(O)C(C)O1 (some centres not stated) | -
COCC1CN(C)CC12CCN(Cc1sccc1C)CC2 (configuration not stated) | -
O=C(OC1C[C@@H]2CC3C[C@@H](C1)N2CC3=O)c1c[nH]c2ccccc12 (some centres not stated) | -
CCC(C)/C=C(C)/C=C/C1=CC2=C(Cl)C(=O)C(C)(OC(C)=O)C(=O)C2=CN1CCCCC(N)C(=O)O (configuration not stated) | -
CCNC(=O)c1ccc(-c2ccc3ncnc(NCC(C)(C)C)c3c2)o1 | -
CCN(CC1CCCN(CCc2cccc(OC)c2)C1)C(=O)CSC (configuration not stated) | -
COc1ccc(O[C@@H]2O[C@H](CO)[C@H](O)[C@H](O)[C@H]2O)cc1 | -
COC(=O)c1c(NC(=O)CCCOc2cccc(C)c2)sc2c1CCC(C)C2 (configuration not stated) | -
Cc1cc(/C=C2/C(=O)Nc3ccccc32)cc(C)c1O | -
CN1CC(=O)N(C2CCCNCC2)Cc2c1ncnc2N1CCCC1CO (configuration not stated) | -
N#Cc1cnc(NS(=O)(=O)c2ccc(NC(=O)Cc3ccc(F)c(Cl)c3)cc2)s1 | -
COc1cc(N2CCN(C(=S)Nc3cc(C)cc(C)n3)CC2)cc(C(F)(F)F)c1 | -
Cc1ccsc1CN(C)c1ncnc2ccc(-c3ccc(CO)o3)cc12 | 10µM | CHIKV nsP2 cell=26µM;NSP2 full ctr=?;Furin counter=-;nsP2 NS23 pep=?;Papain cs=-;nsP2pro conf qHTS=-;HCV NS3 4A cs=23µM
COCCn1c(C)cnc1CCNC(=O)NCC(C)C | -
COc1cc(O)c(C(CC(=O)N2CCC(c3ccccc3)CC2)c2ccc3c(c2)OCO3)c(OC)c1 (configuration not stated) | -
Cc1cc(C=CC#N)cc(C)c1Nc1nc(Nc2ccc3c(c2)OCO3)c2[nH]cnc2n1 | -
O=C1c2ccccc2C(=O)c2oc(-c3ccccc3)nc21 | 8.8µM | CHIKV nsP2 cell=-;NSP2 full ctr=?;Furin counter=-;nsP2 NS23 pep=-;Papain cs=-;nsP2pro conf qHTS=-;HCV NS3 4A cs=-
COC(=O)c1ccc(Cn2nnc3sc4c(c3c2=O)CCCC4)cc1 | -
O=C(Nc1ccc2[nH]c(=O)oc2c1)C(=O)N1CCC(Cc2ccc(F)cc2)CC1 | -
C/C(=C\c1ccc2c(c1)OCCO2)C1Nc2cccc3cccc(c23)N1 | -
